The source of these data is PubChem BioAssay (NCI).

The panel holds about 83,000 compounds, 20% with a hit somewhere; the sample as a whole holds those more often.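 Percent growth is the endpoint: 0 to 100 indicates growth inhibition (40 means 60% inhibition), 0 means no net growth, and negative values indicate cell death.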 Unmarked numbers belong to inactive results. The source made the active and inactive calls. How the source made its calls: active means growth percent below 10; inactive means the rest.

This assay deals with NCI/ADR-RES ovarian. Description: NCI-60 one-dose screen, 48 h (100 = growth as untreated, 0 = no growth, -100 = all killed). The following applies: 10 µM unless noted.
For `O=S(=O)(NCCNc1nccc(-n2cnc3ccccc32)n1)c1ccc(Br)cc1`, the growth is 97.6%.

On to `NS(=O)(=O)c1ccc(Nc2nc(N/N=C/c3ccccn3)nc(Nc3ccccc3)n2)cc1`, for which the growth is 49%.

Consider `NC(N)=Nc1ccc(Oc2cccc(Nc3ccc(Br)c(C(F)(F)F)c3)c2)cc1`, for which the growth was 93.7%.

For `O=c1[nH]c2ccccc2cc1CSc1ccccc1Nc1nccc(-c2ccc(Cl)cc2)n1`, the growth was 95.1%.

As for `COc1ccccc1C(=O)Nc1cccc2c1C(=O)C(=O)C=C2`, the growth is 113%.

For the molecule `CCO/C=N/C1=C(C#N)C(c2ccc(F)cc2)c2sc3c(C)cccc3c2O1` (stereo not drawn), the growth is 12.1%.

As for `O=C(NNc1nc2cc(F)ccc2n2c(CN3CCCC3)ccc12)c1cnccn1`, the growth was 0.656% (active).

`COc1cc(-c2nn(C(C)(C)C)cc2-c2ccnc(NCCCNS(=O)(=O)c3ccccc3)n2)ccc1Cl`: the growth was 71%.

`O=C(NCc1ncc[nH]1)c1ccc(-c2nc3ccc4[nH]ncc4c3c3c2CCCC3)cc1`: the growth was 90.2%.

Consider `O=C(NNc1nc2cc(F)ccc2n2c(CO)ccc12)c1cnccn1`, for which the growth is 3.02% (active).

Consider `O=[N+]([O-])c1cc(/C=N/Nc2nc(N/N=C/c3ccc(Cl)c([N+](=O)[O-])c3)nc(N3CCCCC3)n2)ccc1Cl`, for which the growth was 30.2%.

`COc1c(N2CC3CCCNC3C2)c(F)cc2c(=O)c(C(=O)N/N=C/c3ccccc3)cn(C3CC3)c12` (stereo not drawn): the growth is 104%.

Regarding `O=C(CNc1nc(-c2cccc([N+](=O)[O-])c2)cs1)Nc1cccc(Cl)c1`, the growth was 105%.
